Results from PubChem BioAssay AID488857 (Sanford-Burnham Center for Chemical Genomics, 2010).
The campaign covered roughly 1,400 compounds. About 560 (40%) were called active. So high a share suggests a set chosen from earlier hits. Some of the results follow. Unmarked numbers belong to inactive results.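 Rule for the calls: active = mean inhibition over duplicate tests at 10 µM above 50%; inactive = the rest.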

assay: ASC/caspase-1 reporter retest in S. cerevisiae at one dose, specificity check for NALP1 project (AID 488857); settings: S. cerevisiae ASC/Caspase-1, beta-galactosidase luminescence, 24 h; at 10 µM; active compounds read high

Row | SMILES | inhibition
1 | Cn1cccc1/C=N/N1CCN(Cc2ccc(Cl)cc2)CC1 | 51.9% (active)
2 | CC1CCc2nc3sc4c(c3c(N)c2C1)CCCC4 (centres undefined) | 93.2% (active)
3 | C=CCn1c(CNC(=O)c2cccs2)nnc1SCC(=O)Nc1ccc(C(=O)O)cc1 | 28.1%
4 | CC(C)C(C(=O)O)N1C(=O)/C(=C/c2cccn2C)SC1=S (centres undefined) | 56.4% (active)
5 | O=C(/C=C/Sc1ccccc1)c1ccc(Cl)cc1 | 44.6%
6 | CCN(CC)c1ccc(/C=C2/SC(=O)N(C(C)C)C2=O)o1 | 71% (active)
7 | COc1ccc2c(c1)CC/C(=C/c1ccco1)C2=O | 68.5% (active)
8 | O=C(CN1CCSC1=NCc1ccccc1)c1ccc(Cl)c(Cl)c1 | 61% (active)
9 | N#CCc1c(C#N)c(N)nc(N2CCN(Cc3ccc4c(c3)OCO4)CC2)c1C#N | 37.5%
10 | CCOc1ccc(NC(=O)CSc2nnc(C)n2Cc2ccccc2)cc1 | 37.3%
11 | COc1cc(S(=O)(=O)NCc2cccnc2)ccc1F | 46.6%
12 | COc1cc(Cc2cnc(N)nc2N)cc(OC)c1OC | 14.2%
13 | Cc1ccnc(NS(=O)(=O)c2ccc(NC(=O)CSc3nc(-c4ccccc4)cc(=O)[nH]3)cc2)n1 | 6.75%
14 | CCOC(=O)c1c(C(F)(F)C(F)(F)C(F)(F)C(F)(F)F)n[nH]c1C | 25.5%
15 | C=C(C)COc1ccc2c(CC)cc(=O)oc2c1C | 61.5% (active)
16 | CN(C)c1ccc(N=C/C=C2/N(C)c3ccccc3C2(C)C)cc1 | 56.5% (active)
17 | COc1ccc2cnn(-c3ccc(C)cc3)c(=O)c2c1OC | 44%
18 | O=C(c1ccccc1)c1c2c(cc3sc4ccccc4[n+]13)-c1cccc3cccc-2c13 | 46.8%
19 | CS(=O)(=O)N(CC(=O)Nc1ccccc1Sc1ccccc1)C1CCCCC1 | 19.4%
20 | Nc1ccccc1-c1nc2ccccc2[nH]1 | 83% (active)
21 | O=C(c1ccc(Br)o1)N(c1ccccn1)C1CCCCC1 | 33.8%
22 | CCOc1ccc(NC(=O)c2cc3c(C)nc4ccccc4c3o2)cc1 | 33.2%

Row | SMILES | inhibition
23 | CNC(=O)c1nnsc1S(=O)(=O)c1ccc(Cl)cc1 | 73% (active)
24 | CCCCCOc1ccc(Cn2ccnc2)cc1[N+](=O)[O-] | 64% (active)
25 | CCC(=O)N1CCc2cc(S(=O)(=O)N3CCc4ccccc43)ccc21 | 37%
26 | O=C(NC1CCCC1)C(c1ccccn1)N(C(=O)c1csnn1)C1CC1 (centres undefined) | 32.6%
27 | Cc1ccccc1OCC(=O)Nc1cccc(N(C)S(C)(=O)=O)c1 | 34.6%
28 | CC(C)Oc1ccc(OCCNC2CCCC2)cc1 | 45.6%
29 | O=C(CN1CCOCC1)Nc1ccccc1Sc1ccc(Cl)cc1 | 28.6%
30 | CC1=C(C(=O)Nc2ccc(Cl)cc2)C(c2ccco2)NC(=O)N1 (centres undefined) | 15.8%
31 | O=C(Nc1nc(-c2ccccn2)cs1)c1ccc(Cl)s1 | 46.2%
32 | O=C(NCc1ccc(F)cc1)c1cc(-c2ccco2)on1 | 52.4% (active)
33 | Cc1cccc(N2C(=O)CC(Sc3ccccc3C(=O)O)C2=O)c1 (centres undefined) | 49.3%
34 | COC(=O)CCn1nnc(-c2ccc(C(C)C)cc2)n1 | 41.2%
35 | CC(NC(=O)Nn1cnnc1)(C(F)(F)F)C(F)(F)F | 26.3%
36 | O=C(Nc1cc(Cl)ccc1-n1cncn1)c1ccc([N+](=O)[O-])s1 | 92% (active)
37 | CCN1CCN(Cc2cccc(Oc3ccccc3)c2)CC1 | 40%
38 | CC(=O)n1cc(-c2ccncc2)c2ccccc21 | 52.4% (active)
39 | CCCCC(C(=O)NC1CCCC1)N(Cc1ccco1)C(=O)Cn1nnc(-c2ccc(F)cc2)n1 (centres undefined) | 31.1%
40 | COc1ccc(OCCCC(=O)NCCc2ccccc2)cc1 | 51.9% (active)
41 | CCc1ccc(OCCCC(=O)Nc2cccc(C(=O)O)c2)cc1 | 39.6%
42 | CCN1/C(=C/c2ccc3ccc(C)cc3[n+]2CC)Sc2ccccc21 | 84.9% (active)
43 | CCN1/C(=C\c2ccc3ccccc3[n+]2CC)Sc2cc(C)ccc21 | 100% (active)
44 | Cc1ccc(/C(N)=N/OC(=O)c2ccc(Cl)cc2Cl)cc1 | 46.2%

Row | SMILES | inhibition
45 | CSc1nnc(-c2cc3c(s2)-c2ccccc2CC3)o1 | 46.8%
46 | COc1ccc(C(C)C)cc1S(=O)(=O)n1cnc(C)c1 | 42.7%
47 | CCOc1cc(C(=O)OCC(=O)Nc2ncc(Cl)c(C)c2Cl)ccc1OCC(=O)N1CCOCC1 | 33.8%
48 | O=C(C(Cc1ccccc1)n1cccc1)N1CCN(c2ccccc2)CC1 (centres undefined) | 49.2%
49 | Cc1cc2ncn(/N=C/c3ccc([N+](=O)[O-])s3)c2cc1C | 67.8% (active)
50 | COc1ccccc1N1CCN(C(=O)CSc2ncnc3scc(-c4ccccc4)c23)CC1 | 44.1%
51 | C/C(=N\NC(=O)c1csc(C)c1C)c1ccc(Cl)s1 | 59.2% (active)
52 | Cc1cc(C)cc(OCc2nnc(SCC(=O)OC(C)C)o2)c1 | 61.5% (active)
53 | COc1ccc(CN2CCNC(=O)C2CC(=O)N(Cc2nccn2C)C(C)C)c(OC)c1 (centres undefined) | 26.1%
54 | CC1CCCCN1S(=O)(=O)c1cnc(Cl)c(Br)c1 (centres undefined) | 59.8% (active)
55 | CCC(C(=O)OC)n1cnc2scc(-c3ccc(C)c(C)c3)c2c1=O (centres undefined) | 98.5% (active)
56 | CCN(c1ccccc1)S(=O)(=O)c1cc(NC(=O)Nc2ccccc2C#N)ccc1Cl | 30.4%
57 | COc1ccc(C(=O)O/N=C(\N)Cc2ccc(Cl)cc2Cl)cc1OC | 72.4% (active)
58 | Cc1ccc2oc(-c3ccc(NC(=O)c4cccnc4)cc3)nc2c1 | 46.7%
59 | CCCc1cc(C(=O)Nc2cccc(Cl)c2)no1 | 81.6% (active)
60 | Cc1cccc(C)c1OCCNC(=O)CCC(=O)c1ccccc1 | 31.6%
61 | c1csc(C2Nc3ccccc3-c3nc4ccccc4n32)c1 (centres undefined) | 64.8% (active)
62 | COc1cccc(/C=N/NC(=O)CNC(=O)C2COc3ccccc3O2)c1O (centres undefined) | 42.9%
63 | O=C(COC(=O)CCSc1ccccc1)NCc1ccccc1Cl | 29.2%
64 | COC(=O)c1sccc1N/N=C(\C)c1ccc(F)c(Cl)c1 | 36%
